Measurements reported in PMC5540273 (PLoS ONE, 2017).

Experiments:
Settings in all cases: concentration: 1 μM, replicates: in singlicate; n = 1
HPK1 = system: HPK1
HUNK = system: HUNK
ICK = system: ICK
IGF1R = system: IGF1R
IKK-alpha = system: T1, IKK-alpha
T1 construct: gene CHUK

IKK-beta = system: T2, IKK-beta
T2 construct: gene IKBKB

IKK-epsilon = system: T3, IKK-epsilon
T3 construct: gene IKBKE

INSRR = system: INSRR
INSR = system: INSR
IRAK1 = system: IRAK1
IRAK3 = system: IRAK3
IRAK4 = system: IRAK4
ITK = system: ITK
[1] = system: JAK1(JH1domain-catalytic)
[2] = system: JAK1(JH2domain-pseudokinase)
[3] = system: JAK2(JH1domain-catalytic)
[4] = system: JAK3(JH1domain-catalytic)
JNK1 = system: T4, JNK1
T4 construct: gene MAPK8

JNK2 = system: T5, JNK2
T5 construct: gene MAPK9

JNK3 = system: T6, JNK3
T6 construct: gene MAPK10
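Also: KINOMEscan kinase panel screen.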

Structure (SMILES) | %Inh (HPK1) [%] | %Inh (HUNK) [%] | %Inh (ICK) [%] | %Inh (IGF1R) [%] | %Inh (IKK-alpha) [%] | %Inh (IKK-beta) [%] | %Inh (IKK-epsilon) [%] | %Inh (INSRR) [%] | %Inh (INSR) [%] | %Inh (IRAK1) [%] | %Inh (IRAK3) [%] | %Inh (IRAK4) [%] | %Inh (ITK) [%] | %Inh [1] [%] | %Inh [2] [%] | %Inh [3] [%] | %Inh [4] [%] | %Inh (JNK1) [%] | %Inh (JNK2) [%] | %Inh (JNK3) [%]
Cc1c(Cn2c(C)nn3c(=O)cc(N4CCOC(C)C4)nc23)cccc1C(F)(F)F (centres unmarked) [GSK2344444] | 9 | 0 | 0 | 7 | 12 | 18 | 5 | 3 | 17 | 0 | 0 | 13 | 7 | 2 | 0 | 19 | 38 | 0 | 8 | 2
CN(C1=C(c2ccccc2)C(=O)NC1=O)c1ccccc1 [SB-334860] | 0 | 0 | 13 | 12 | 0 | 0 | 27 | 0 | 5 | 0 | 0 | 0 | 0 | 0 | 6 | 0 | 14 | 0 | 21 | 15
O=C1Cc2cc(Nc3nc(NCc4cccc(S(=O)(=O)C(F)(F)F)c4)ncc3C(F)(F)F)ccc2N1 | 0 | 8 | 0 | 0 | 20 | 8 | 0 | 0 | 0 | 14 | 0 | 22 | 0 | 28 | 0 | 7 | 7 | 9 | 0 | 0
O=C(NCCNc1ccnc(Nc2ccc(F)cc2)n1)c1cc2ccccc2s1 [GSK1379874] | 33 | 12 | 0 | 0 | 0 | 0 | 22 | 0 | 0 | 16 | 0 | 10 | 6 | 12 | 0 | 0 | 0 | 13 | 0 | 0
Fc1ccc(-c2ncn(CCCN3CCOCC3)c2-c2cccnc2)cc1 [SB-211743] | 0 | 44 | 0 | 0 | 0 | 0 | 6 | 8 | 4 | 0 | 64 | 0 | 0 | 20 | 38 | 21 | 0 | 26 | 0 | 0
O=c1cc(N2CCOCC2)nc2n(Cc3cccc(C(F)(F)F)c3)ccn12 [GSK2297543] | 20 | 41 | 0 | 0 | 0 | 0 | 7 | 0 | 14 | 0 | 0 | 0 | 9 | 2 | 0 | 0 | 0 | 0 | 10 | 0
O=C(NOCC1CC1)c1ccc(F)c(F)c1Nc1ccc(I)cc1Cl | 12 | 0 | 100 | 0 | 46 | 35 | 0 | 0 | 0 | 0 | 0 | 0 | 0 | 0 | 0 | 0 | 0 | 0 | 0 | 0
[2H]C([2H])(c1cccc(C(F)(F)F)c1C)n1ccn2c(=O)nc(N3CCOCC3)cc12 [GSK2336394] | 27 | 6 | 8 | 0 | 10 | 16 | 13 | 0 | 2 | 16 | 0 | 16 | 17 | 18 | 0 | 0 | 0 | 21 | 23 | 9
O=C(Nc1cccc(-c2nn3ncccc3c2-c2ccnc(Nc3cccc(C(F)(F)F)c3)n2)c1)c1c(F)cccc1F [GSK299495] | 35 | 4 | 8 | 14 | 33 | 17 | 0 | 0 | 0 | 38 | 0 | 21 | 23 | 22 | 0 | 0 | 0 | 31 | 27 | 14
Cl.Nc1ncnc2occ(-c3ccc(NC(=O)Nc4cc(C(F)(F)F)ccc4F)cc3)c12 [SB-707548] | 85 | 15 | 5 | 5 | 86 | 35 | 63 | 0 | 23 | 35 | 0 | 3 | 9 | 50 | 7 | 59 | 23 | 9 | 94.9 | 12
CCc1nc(-c2cccc(C)c2)c(-c2ccnc(NCc3ccccc3)c2)s1 | 0 | 0 | 0 | 0 | 15 | 2 | 0 | 9 | 0 | 0 | 0 | 0 | 13 | 7 | 31 | 0 | 4 | 0 | 8 | 20
COc1ccc(CNC(=O)NC2CCN(c3ccnc(Nc4ccc(OC)cc4)n3)C2)cc1 (centres unmarked) [GSK1379727] | 38 | 0 | 0 | 0 | 20 | 10 | 12 | 0 | 0 | 28 | 13 | 4 | 7 | 16 | 0 | 20 | 0 | 32 | 19 | 9
CSc1ccc(-c2cc3ncnc(SCC(=O)O)c3s2)cc1 | 0 | 0 | 0 | 2 | 6 | 0 | 0 | 11 | 0 | 28 | 0 | 9 | 0 | 1 | 0 | 0 | 0 | 5 | 10 | 0
O=C(NCCNc1ccnc(Nc2ccc(F)cc2)n1)Nc1ccccc1F [GSK1379880] | 33 | 0 | 0 | 0 | 0 | 0 | 0 | 0 | 0 | 15 | 0 | 11 | 30 | 23 | 0 | 11 | 0 | 32 | 19 | 11
CNc1ncnc2[nH]ncc12 [SKF-18355] | 0 | 34 | 0 | 0 | 0 | 0 | 0 | 0 | 7 | 9 | 0 | 0 | 0 | 0 | 31 | 20 | 2 | 8 | 1 | 0
COC(=O)Nc1nc2cc(Oc3ccc(NC(=O)Nc4cc(F)ccc4F)cc3)ccc2[nH]1.Cl [GW701424] | 30 | 20 | 0 | 18 | 33 | 4 | 16 | 0 | 0 | 36 | 0 | 6 | 0 | 26 | 0 | 1 | 0 | 0 | 2 | 0
